This note sets out measurements from PubChem BioAssay AID2235 (The Scripps Research Institute Molecular Screening Center, 2010).

Screen size: about 320,000 compounds; about 2,800 (0.88%) were called active. The sample holds actives, similar compounds and a random draw of the others, so the mix is not that of the screen.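 How the source made its calls: active means inhibition above the mean inhibition of all tested compounds plus 3 SD, computed separately for each screening campaign (cut at about 15% in these data); inactive means the rest.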

Serine/threonine-protein phosphatase PP1-alpha catalytic subunit (Homo sapiens), sequence (P62136 whole entry, looked up): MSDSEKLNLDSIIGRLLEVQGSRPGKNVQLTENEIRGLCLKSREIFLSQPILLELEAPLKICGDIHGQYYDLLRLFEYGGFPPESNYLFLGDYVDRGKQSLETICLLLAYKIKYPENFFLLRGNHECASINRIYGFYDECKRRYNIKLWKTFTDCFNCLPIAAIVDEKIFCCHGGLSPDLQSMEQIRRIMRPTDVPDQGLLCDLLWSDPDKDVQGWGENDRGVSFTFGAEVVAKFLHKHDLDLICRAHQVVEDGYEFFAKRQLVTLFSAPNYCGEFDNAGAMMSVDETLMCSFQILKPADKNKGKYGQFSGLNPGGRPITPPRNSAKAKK

This assay has as its target Serine/threonine-protein phosphatase PP1-alpha catalytic subunit (Homo sapiens) (UniProt P62136). Put plainly: PP1-alpha phosphatase inhibitors, primary screen, counter-screen for PP5 inhibitor project, biochemical, fluorescence, OMFP substrate, single point (AID 2235). The note with it: purified PP1alpha, at 6.7 µM, active compounds read high. Background: A counterscreen serves to expose hits that act by an unwanted route or on another target.
In general, inhibition refers to the change of the read-out against control, counted positive when it falls. For `Cc1cc(C)nc(Nc2n[nH]c(-c3ccccc3N)n2)n1`, the inhibition was 0.04% (inactive). As to `C1CC1Cc1noc(CN2CCN(CC3CC3)CC2)n1`, the inhibition was -4.45% (inactive). Take `COC(=O)c1ccc(-c2c(-c3ccccc3)ncc3cc(OC)c(OC)cc23)cc1`: the inhibition is 1.2% (inactive). Consider `CCS(=O)(=O)C1=NSC2=NC(=O)/C(=C\c3ccc(OS(=O)(=O)c4ccccc4)cc3)C(=N)N21`, for which the inhibition was 1.95% (inactive). For `Cc1cc(Nc2ccccc2)n(C(=O)c2ccc(N)cc2)n1`, the inhibition is 22.3% (active). `O=C(/C=C/c1ccco1)Nc1cccc(-c2nc3ccccc3[nH]2)c1`: the inhibition is -1.53% (inactive). For the molecule `CCc1ccc(CNC(=O)C2CC(=O)N(CCc3ccc(C)cc3)C2)cc1` (configuration not stated), the inhibition is -3.41% (inactive).

Take `CC(=O)Nc1ccc(SC[C@H](Cc2ccccc2)N2CC[C@@H](C)CCC2=O)cc1`: the inhibition is 2.41% (inactive). For the molecule `COc1cc(C(C)=O)ccc1OC(C)C(=O)Nc1ccc(S(=O)(=O)N2CCCC2)cc1` (configuration not stated), the inhibition was -2.63% (inactive). With `Clc1ccccc1CSc1nnc(-c2ccco2)c(-c2ccco2)n1`, the inhibition was 24.6% (active).

Consider `COc1ccc(-c2nc3c(s2)CCc2onc(-c4ccc(Br)cc4)c2-3)cc1`, for which the inhibition is -1.07% (inactive).

For `CCCOc1ccc(C2c3c(oc4cc(C)c(C)cc4c3=O)C(=O)N2CCCN2CCOCC2)cc1` (configuration not stated), the inhibition was 3.82% (inactive).

On to `COC(=O)/C(C#N)=C/c1occc1C`, for which the inhibition is -1.37% (inactive).

`Clc1ccc2c(c1)C1=C(C(c3ccncc3)O2)C(c2ccc(Br)cc2)n2ncnc2N1` (configuration not stated): the inhibition is 20.3% (active).

With `Cc1cc(S(=O)(=O)NC2CCCC2)ccc1-n1cnnn1`, the inhibition is 3.65% (inactive). For the molecule `CCCOc1ccc(C2C(C(=O)c3ccc(C)o3)=C(O)C(=O)N2CCCn2ccnc2)cc1` (configuration not stated), the inhibition was 33.5% (active). As to `O=C(OCC1O[C@@H](OC(=O)c2cc(O)c(O)c(O)c2)[C@@H](OC(=O)c2cc(O)c(O)c(O)c2)[C@@H](OC(=O)c2cc(O)c(O)c(O)c2)[C@@H]1OC(=O)c1cc(O)c(O)c(O)c1)c1cc(O)c(O)c(O)c1` (some centres not stated), the inhibition was 82.4% (active). With `c1ccc(C(c2ccccc2)N2CCN(Cc3nnnn3C3CCCCC3)CC2)cc1` the figure was 1.36% (inactive). On to `COCCCn1c(SCC(=O)Nc2oc(C)c3c(C)n[nH]c(=O)c23)nc2sc3c(c2c1=O)CCC3`, for which the inhibition is -2.04% (inactive). For `C[C@H](NC(=O)[C@@H]1Cc2ccccc2CN1C(=O)OC(C)(C)C)C(=O)NC1CCCC1`, the inhibition is -1.9% (inactive). Consider `COc1cc(S(=O)(=O)N2CCOCC2)ccc1NC(=O)COc1ccc(N(C)S(=O)(=O)c2ccc(C)cc2)cc1`, for which the inhibition was 5.5% (inactive).

On to `Cc1ccccc1/C=C\c1nc(O)c([N+](=O)[O-])c(=O)[nH]1`, for which the inhibition was -3.61% (inactive). Consider `OCCNc1nc(Nc2ccc(Cl)c(Cl)c2)nc2ccccc12`, for which the inhibition is 23.4% (active).

Turning to `CCC(=O)N1CCN=C1SCc1ccc(F)cc1`, the inhibition was -1.6% (inactive). On to `COc1cccc(NC(=O)C(Sc2nnnn2C)c2ccccc2)c1` (configuration not stated), for which the inhibition was -7.84% (inactive).

As to `COc1ccc(C2C(C(C)=O)=C(O)C(=O)N2CCc2c[nH]c3ccccc23)cc1` (configuration not stated), the inhibition was 18.3% (active). As to `CCOc1ccc(NC(=O)c2ccc(NC(=O)COC(=O)c3ccc(NC(=O)CC#N)cc3)cc2)cc1`, the inhibition is 75.8% (active).

On to `Cc1nc2ccccc2c(=O)n1NC(=O)c1ccc(Cl)c([N+](=O)[O-])c1`, for which the inhibition was 2.24% (inactive). Regarding `O=C(Nc1ccccc1F)c1ccc(S(=O)(=O)N2CCCCCC2)cc1`, the inhibition was 0.94% (inactive). For the molecule `CCOc1cc(/C=C2/N=C(c3ccc(C(C)(C)C)cc3)OC2=O)cc(Cl)c1OS(C)(=O)=O`, the inhibition is 16% (active). For the molecule `Cc1ccc(OCC(=O)Nc2ccc(-c3nc4ncccc4o3)cc2)cc1`, the inhibition was 0.81% (inactive). Take `O/N=C(\c1ccc2c(c1)OCCO2)C1CCCCC1`: the inhibition is 0.46% (inactive). Take `Cc1onc(-c2ccccc2Cl)c1C(=O)NCCn1ccc2ccccc21`: the inhibition was 0.26% (inactive). Consider `CC(C)n1ncc2c(C(=O)NCc3ccccc3CN(C)C)cc(C3CC3)nc21`, for which the inhibition is 3.23% (inactive). For `O=C(CC(c1ccccc1)c1cc(Cl)ccc1O)NCCN1CCOCC1` (configuration not stated), the inhibition is -1.01% (inactive).

Regarding `COc1ccc(/C=N/NC(=O)CNC(=O)c2ccc(S(=O)(=O)N3CCCC3)cc2)c(OC)c1`, the inhibition is 0.14% (inactive).

With `CCOC(=O)C1=C(O)/C(=C/c2ccc(OCC(=O)Nc3ccc(C)cc3)cc2)N=C1C`, the inhibition is 15.1% (inactive).

On to `Cc1ccc(-c2cnc(NC(=O)CCC(=O)N(C)Cc3ccccc3)n2C)cc1`, for which the inhibition was -3.93% (inactive). Consider `O=C(O)c1ccccc1C(=O)NC1=NN(c2ccccc2)CC1`, for which the inhibition is 2.04% (inactive). `CCOc1ccc(C)cc1S(=O)(=O)NC1CCCCCC1`: the inhibition is 0.47% (inactive). Regarding `Cc1ccc2cc(CCNC(=O)c3c(-c4ccccc4Cl)noc3C)c(=O)[nH]c2c1`, the inhibition was 57.5% (active). Take `O=C(NCc1cccs1)c1cc(-c2ccccn2)nc2ccc(Br)cc12`: the inhibition is 0.34% (inactive). As to `c1ccc(-c2cc(-c3nnc4sc(-c5ccccn5)nn34)[nH]n2)cc1`, the inhibition was 14% (inactive). On to `CCCCn1c(SCC(=O)N2CCC(C(=O)OCC)CC2)nc2cc(S(N)(=O)=O)ccc21`, for which the inhibition is -5.51% (inactive). `CC(C)(C)c1nnc(NC(=O)C2c3ccccc3Oc3ccccc32)s1`: the inhibition was 1.1% (inactive). `Cc1cc(S(=O)(=O)NCC(C)C)ccc1OCC(=O)NC1CC1`: the inhibition was -3.62% (inactive). Take `CC(Oc1ccc2ccccc2c1)C(=O)NNC(=S)NC(=O)c1ccco1` (configuration not stated): the inhibition was 0.47% (inactive). Consider `CCOC(=O)N1CCN(C(=O)c2ccc3c(=O)n(CCc4ccc(OC)c(OC)c4)c(=O)[nH]c3c2)CC1`, for which the inhibition was 4.83% (inactive). For the molecule `Cc1ccc(S(=O)(=O)N2[C@@H](c3cccc(Cl)c3)C(C(=O)O)=CC[C@H]2c2ccc(Cl)c(Cl)c2)cc1`, the inhibition was 21.6% (active). With `O=c1cc(O)nc(SCc2ccccc2Cl)[nH]1` the figure was 3.47% (inactive). Consider `O=C(Cn1cc(-c2nnnn2-c2ccc(Cl)cc2)c(=O)c2ccccc21)c1ccccc1`, for which the inhibition is 1.68% (inactive).

As to `Cc1cc(C)nc(-n2ncc3c2CC(c2ccc(C(C)C)cc2)CC3=O)n1` (configuration not stated), the inhibition is 15.3% (active). As to `CCCc1nnc(NC(=O)CCC(=O)N2CCN(S(=O)(=O)c3ccc(OC)cc3)CC2)s1`, the inhibition was -4.44% (inactive).

Regarding `C#CCOCCOCCOCCNc1nc(N2CCN(C(=O)C([C@@H](C)CC)n3cc(C(N)COC(=O)C(F)(F)F)nn3)CC2)nc(N2CCN(C(=O)[C@H](CCCCN)n3cc(C(N)CC(C)C)nn3)CC2)n1` (some centres not stated), the inhibition was 8.45% (inactive). Consider `O=C(Nc1ccc(S(=O)(=O)Nc2nccs2)cc1)c1cc(-c2ccncc2)nc2ccccc12`, for which the inhibition is 27.5% (active).

On to `O=S(=O)(c1ccc(F)cc1)n1ccc(-c2cnc(-c3ccccc3)s2)n1`, for which the inhibition was 5.23% (inactive). On to `CC1(C)CC(=O)C(N=Nc2ccc(S(=O)(=O)N3CCCCCC3)cc2)=C(O)C1`, for which the inhibition was -0.81% (inactive). `COc1ccc2nc(/N=C(\N)NC(=O)Nc3ccccc3)nc(C)c2c1`: the inhibition is 7.87% (inactive).

As to `CCOC(=O)c1c(S(=O)(=O)Nc2ccc(CN3CCC(C)CC3)cc2)c(C)n(C)c1C`, the inhibition was 2.36% (inactive). In the case of `COc1cc(C2C(C(=O)c3ccc(C)o3)=C(O)C(=O)N2CCc2ccccc2)ccc1O` (configuration not stated), the inhibition was 32.7% (active). With `COC(=O)c1c(C)c(C)nc(N)c1C#N` the figure was -0.85% (inactive).

For `CCN(CC(=O)Nc1cc(Cl)ccc1C)C(=O)CN1C(=O)NC2(CCCC2)C1=O`, the inhibition is 0.75% (inactive).

As to `CCc1ccc(CNC(=O)C2CCN(c3nnc(C)c4c(C)n(-c5ccc(C)cc5)nc34)CC2)cc1`, the inhibition was 16.5% (active). Turning to `COc1cc(-c2nn3c(-c4cccc(C)c4)nnc3s2)cc(OC)c1OC`, the inhibition is 7.7% (inactive). For the molecule `CC(=O)Nc1ccc(C(=O)NNC(=O)CCCCC(=O)NNC(=O)c2ccc(NC(C)=O)cc2)cc1`, the inhibition is -4.34% (inactive). `COc1ccc(C(=O)c2c3ccc([N+](=O)[O-])cc3[n+]([O-])n2CCCN)cc1`: the inhibition was 5.14% (inactive). On to `CCOC(=O)Cn1c(-c2cccnc2Cl)nc2ccccc21`, for which the inhibition was 2.18% (inactive).

Turning to `Cc1nc2cccnc2nc1C`, the inhibition was 2.22% (inactive). As to `CCC(=O)OCCNc1nc(-c2ccccc2)nc2ccccc12`, the inhibition was 0.15% (inactive).

In the case of `CCOC(=O)C1=C(CCc2ccccc2)NC(=O)NC1c1ccc2ccccc2c1` (configuration not stated), the inhibition is 9.37% (inactive).

Regarding `O=C(Nc1ccc(C(=O)N2CCOCC2)cc1)Nc1cccc(C(F)(F)F)c1`, the inhibition is 0.27% (inactive).

As to `CN(C(=O)CSc1nnc(-c2n[nH]c3ccccc23)o1)c1ccccc1`, the inhibition was -3.45% (inactive). With `O=C1CCCCN1CCCC(=O)N1CCCC(Nc2ccc(F)cc2)C1` (configuration not stated), the inhibition was -8.73% (inactive). As to `COc1ccccc1NC(=O)CSc1nnc(C)n1CC1CCCO1` (configuration not stated), the inhibition is -1.67% (inactive). `N#CC1=C(N)Oc2c(sc3ccccc23)C1c1ccco1` (configuration not stated): the inhibition is 15.7% (active). For the molecule `COc1ccc(C(=O)Nc2ncc3c(n2)-c2ccccc2CC3)cc1`, the inhibition was -1.56% (inactive).

For the molecule `NNC(=O)c1cnn(-c2ccccc2)c1C(F)(F)F`, the inhibition is 0.34% (inactive). As to `Cc1ccc(S(=O)(=O)N2[C@@H](c3ccccc3F)C(C(=O)O)=CC[C@H]2c2ccc(Cl)cc2)cc1`, the inhibition was 4.64% (inactive). Regarding `O=C(Nc1ccc(C(=O)O)cc1)/C(=C/c1ccc([N+](=O)[O-])cc1)NC(=O)c1ccccc1`, the inhibition is -0.04% (inactive). The same measure for `CC(=O)Nc1ccc(S(=O)(=O)N2CCn3cccc3C2C)cc1` (configuration not stated): 0.86% (inactive); for `CCOC(=O)c1nn(-c2cccc(C)c2)cc1C(=O)c1ccccc1`: 1.33% (inactive). On to `CC(=O)[C@@]12O[C@@H]1C[C@H]1[C@@H]3CC[C@H]4C[C@@H](O)CC[C@]4(C)[C@H]3CC[C@@]12C`, for which the inhibition was 0.47% (inactive). The same measure for `CC(C)(C)Nc1nc(-c2ccccn2)nc2ccccc12`: 18.4% (active); for `O=C(Nc1nnc(-c2ccco2)o1)c1ccc(S(=O)(=O)N2CCOCC2)cc1`: 1.14% (inactive). As to `COC(=O)Cc1cc(=O)n(-c2nc3ccccc3s2)[nH]1`, the inhibition was 19.6% (active).

In the case of `C=CCNC(=O)CSc1nc2scc(-c3ccco3)c2c(=O)n1CC=C`, the inhibition is 3.47% (inactive). Turning to `CCN(CC)Cc1c(C(=O)N/N=C/c2cccc(OCc3ccc(F)cc3)c2)nnn1-c1nonc1N`, the inhibition is -5.41% (inactive). As for `CCCCCCCC(=O)NC(Nc1ccccc1OC)C(Cl)(Cl)Cl` (configuration not stated), the inhibition is 4.91% (inactive). On to `CCn1c(=O)c(C(=O)NCc2ccc3c(c2)OCO3)c(O)c2ccccc21`, for which the inhibition is -4.95% (inactive). With `Cc1ccc(NS(=O)(=O)c2ccc(N/N=C/c3ccccc3OCC(=O)O)c([N+](=O)[O-])c2)c(C)c1` the figure was 21.9% (active); with `COc1ccc2c(CN3CCN(S(=O)(=O)c4cccs4)CC3)cc(=O)oc2c1`, 4.63% (inactive); with `C=CCOC(=O)C1=C[C@@H](c2ccc3c(c2)OCO3)C[C@@H](OCCCCO)O1`, 5.48% (inactive).
